# Assay outcomes from PubChem BioAssay.
# Most compounds without a hit are left out; they make up all but 11% or so of the library.
# Sfp PPTase inh – Sfp phosphopantetheinyl transferase inhibition; AID 1490; Potency, µM, inactives show largest response in the series, negative = inhibition, usual class: inhibitors; 3.5% of 310,000 active; Biochemical Sfp PPTase activity, qHTS; Q9F4F7;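 note: the enzyme is Sfp with the accession as filed and its product quenches rhodamine fluorescence; potency is the fitted concentration of half-maximal effect; 0% = enzyme reaction without inhibitor and -100% = no enzyme wells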
#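 Step 1, compound plus 15 nM Sfp-PPTase, 15 min, room temperature. Step 2, add rhodamine-CoA (5 uM) and BHQ-2-YbbR (12.5 uM). Step 3, read 525/598 nm fluorescence at 0 and 30 min.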
# FBPA coupling cs – coupling enzyme interference in Giardia aldolase counter-screen; coupling enzyme system counterscreen, AmpLite Red fluorescence; activity change, negative = inhibition, % at 58.2 µM, hits read low; 0.67% of 290,000 active; AID 2472; in the data active = activity change below about -30%
#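 Compounds tested against the coupling enzymes alone at 57.5 uM final; readout was AmpLite Red fluorescence (525/598 nm) after 20 min at RT.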
# Tau fibril FP – blocks human tau fibril formation measured by polarization; Potency, µM (top dose mostly 57.7 µM), for the others: at the highest dose activity, negative = inhibition, usual class: inhibitors; K18 P301L tau heparin fibrillization, Alexa594 FP, 6 h; 0.39% of 280,000 active; P10636; note: potency is the fitted concentration of half-maximal effect; nearly all actives have a fitted effect of over 55% in size
# Target sequence (P10636 561-689 P618L limits assumed): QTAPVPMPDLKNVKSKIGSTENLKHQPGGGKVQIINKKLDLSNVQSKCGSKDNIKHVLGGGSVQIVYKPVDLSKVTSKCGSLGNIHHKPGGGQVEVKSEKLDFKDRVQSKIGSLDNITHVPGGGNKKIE
#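 K18 P301L tau (15 uM unlabeled/0.24 uM Alexa 594-labeled, final) + compound + heparin 20 uM final; 100 mM NaOAc pH 7; 6 hr 37 C; ThT 30 uM final added, 1 hr RT; FP ex 555/em 632 nm.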
# Tau fluor cs – counter-screen for tau fibril formation inhibitors; tau K18 P301L Alexa594 fluorescence, heparin fibrillization; Potency, µM (series often up to 57.7 µM), for inactives: at the highest dose activity change, negative = decrease; 0.93% of 280,000 active; AID 1463; note: potency is the fitted concentration of half-maximal effect; nearly all actives have a fitted effect of over 55% in size
#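 Human tau K18 P301L (15 uM unlabeled, 0.24 uM Alexa 594-labeled) in 100 mM sodium acetate pH 7 with 20 uM heparin, 6 hr at 37 C. ThT 30 uM added, 1 hr ambient; Alexa 594 FP and total fluorescence read at 555/632 nm.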
# G9a block – G9a (human) methyltransferase inhibition. 8.8% of 350,000 active. Q96KQ7. AID 504332. Potency, µM (doses to about 102 µM), without a hit: at the top dose activity, negative = inhibition, usual class: inhibitors. G9a H3K9 monomethylation, AlphaScreen, 2 h; note: potency is the fitted concentration of half-maximal effect; nearly all actives have a fitted effect of over 75% in size
# Target sequence (Q96KQ7 913-1193 limits assumed): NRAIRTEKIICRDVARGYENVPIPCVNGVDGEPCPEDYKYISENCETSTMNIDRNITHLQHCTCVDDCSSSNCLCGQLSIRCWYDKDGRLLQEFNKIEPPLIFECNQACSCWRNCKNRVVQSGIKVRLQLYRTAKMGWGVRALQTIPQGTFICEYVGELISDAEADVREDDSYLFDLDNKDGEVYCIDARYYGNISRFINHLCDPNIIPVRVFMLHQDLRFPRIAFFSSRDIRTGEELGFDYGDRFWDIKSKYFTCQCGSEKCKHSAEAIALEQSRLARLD
#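 Step 1: enzyme (final 20 nM) with compound, 15 min RT. Step 2: substrate peptide 500 nM and SAM 20 uM, 2 h RT. Step 3: anti-H3K9me1 antibody and AlphaScreen beads, 10 min, then plate read.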
# Tau fibril ThT – inhibitors of human tau fibril formation, thioflavin T binding; recombinant tau K18 P301L, heparin-induced fibrillization, ThT fluorescence; 2.1% of 270,000 active; AID 1460; Potency, µM (highest dose often 57.4 µM), for the others: top-dose activity, negative = inhibition, usual class: inhibitors; P10636; note: potency is the fitted concentration of half-maximal effect; nearly all actives have a fitted effect of over 55% in size
#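 ThT emission at 510 nm, taken 1 hr after adding 30 uM dye, quantifies aggregates formed when 20 uM heparin acts on human tau K18 P301L for 6 hr at 37 C.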
# The depositor's hits bear a star; ? = inconclusive; · = no result shown; [ ] = dose if it differs, or a comment. Unless noted, calls come from the whole dose curve; as a rule, active = well fitted curve in the direction sought with a large enough effect; inconclusive = small, poorly fitted or top-dose-only effect, or another doubt; inactive = no such curve, though single readings can be large; an effect the other way counts as inactive or inconclusive. Unless noted, % is set by controls: 0 for no effect and ±100 for the full control effect.
SMILES,Sfp PPTase inh,FBPA coupling cs,Tau fibril FP,Tau fluor cs,G9a block,Tau fibril ThT
COc1cccc2c1Oc1ncccc1N(C(=O)CCC(=O)NCc1cccc(C)c1)C2,19.5%,·,·,·,13.5%,·
COc1cccc(CN2CCNC(=O)C2CC(=O)NCc2cn3ccc(C)cc3n2)c1OC (centres undefined),17.9%,-2.8,1.0%,4.4%,4.5%,1.5%
Cn1c(CNC(=O)CNS(=O)(=O)c2ccc(F)cc2F)cc(=O)n(C)c1=O,8.6%,-0.7,·,·,-8.6%,·
Cc1[nH]c(-c2ccco2)nc1C(=O)O,79.4µM*,1.3,-2.3%,0.0%,20µM*,-1.7%
Cc1ccccc1OCCCCn1nnc2sc3c(c2c1=O)CCC(C)C3 (centres undefined),·,·,1.8%,-13.6%,?,-14.4%
Cc1ccc(-n2ncc3c(Nc4cccc(Cl)c4)ncnc32)c(C)c1,·,·,25.1µM*,?,-1.8%[59 µM],3.3%
CCCC12CN3CC(CCC)(CN(C1)C3c1c[nH]c3ccccc13)C2=O (centres undefined),·,·,-2.1%,?,-2.7%[59 µM],-9.7%
S=c1[nH]nc(C2CCCCC2)n1Cc1ccccc1,-4.5%,1.9,-6.7%,-12.3%,11.2µM*,-3.7%
O=C(CSc1nc(=O)[nH]c2c1CCCC2)NCc1ccc(F)cc1,·,·,-7.7%,-9.5%,3.1%[59 µM],-9.4%
O=C(c1cccc(-n2cccc2)c1)N1CCN(S(=O)(=O)c2ccccc2Br)CC1,·,·,·,·,44.7µM*,·
CNc1nc(-c2ccccn2)nnc1-c1ccccc1,63.1µM*,1.2,-0.8%,0.0%,1.9%[12.7 µM],-6.8%
S=C(NCc1ccco1)N1CCN(c2ccccc2Cl)CC1,-1.2%,0.1,-0.7%,-16.9%,56.2µM*,-8.8%
CCOC(=O)c1c(-c2ccccc2)csc1NC(=O)c1cc(-c2ccc(Br)cc2)on1,·,·,-11.2%,-8.5%,6.31µM*,?
O=c1cc(Cl)[nH]n(-c2ccccc2)c1=O,15.0%,0.0,·,·,-9.1%,·
CC1CC(C)CN(CCCNS(=O)(=O)c2cc(Br)cc3c2N(C(=O)C2CC2)CC3)C1 (centres undefined),8.8%,-0.1,·,·,-3.3%,·
CCOc1ccc(/C=C(\C#N)c2nc(-c3cc4ccccc4oc3=O)cs2)c(OCC)c1,·,·,1.8%,-4.2%,?,-6.4%
CN(C)S(=O)(=O)c1cc(NC(=O)CN2CCc3ccccc32)ccc1Cl,-26.8%,-29.2,?,?,15.8µM*,?
Cc1ccccc1-c1ccc2ncnc(NCc3cccs3)c2c1,?,1.3,·,·,-36.9%[0.501 µM],·
CC(C)n1c(SCC(=O)NCc2ccco2)nnc1C1CC1,-1.5%,0.7,·,·,45.1%,·
Cc1ccc(NCC(=O)N/N=C/c2cc(O)ccc2[N+](=O)[O-])cc1,17.4%,-10.2,2.6%,-26.6%,50.1µM*,14.1µM*
CCOC(=O)C(C)Sc1nc2c(c(-c3cccs3)c1C#N)CCC2 (centres undefined),50.1µM*,3.4,-3.6%,-20.3%,63.8%[59 µM],-13.7%
CCCOc1ccc(C(F)(F)F)cc1NC(=O)CN1C(=O)C(=O)N(CC)C1=O,·,·,·,·,1.9%[2.33 µM],·
Cc1cc(S(=O)(=O)N(Cc2ccccn2)Cc2ccco2)ccc1-n1cnnn1,6.9%,-0.4,2.4%,-7.1%,25.1µM*,-8.2%
c1ccc(Nc2ncnc3ccc(-c4cccnc4)cc23)cc1,10.4%,4.5,-22.2%,-20.3%,·,-7.2%
